Shown are actives, neighbours in structure and some others; about 6.7% of the full set was active somewhere.
GDH-TPI counter-1: GDH-TPI coupling enzyme inhibitors, primary screen, artefact control for M. tuberculosis FBA inhibitor project, biochemical, absorbance, full deck; GDH-TPI coupled enzyme counterscreen, NADH absorbance; inhibition, % at 4.8 µM; 360,000 tested, 1.2% active; in the data active means inhibition above about 30%;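 further: 0% = DMSO wells and 100% = wells lacking the enzyme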
Autofluor counter: compound fluorescence in toxin protease inhibitor counterscreen | compound autofluorescence counterscreen, microsphere flow cytometry; stronger effect = higher value | fluorescence intensity (test concentration not listed) | 360,000 tested, 3.1% active; in the data active means fluorescence intensity above about 16000; inconclusive means no clear call, values can overlap the other calls
FBA Mtb inh: Mtb FBA enzyme inhibitors, primary screen, biochemical, fluorescence, strain H37Rv; purified M. tuberculosis FBA, fluorescence read-out; inhibition, % at 1 µM; AID 588726, 2011; 360,000 tested, 2.3% active; in the data active means inhibition above about 27%;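 further: 0% = vehicle and 100% = reference inhibitor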
Target sequence (P9WQA3 whole entry, looked up): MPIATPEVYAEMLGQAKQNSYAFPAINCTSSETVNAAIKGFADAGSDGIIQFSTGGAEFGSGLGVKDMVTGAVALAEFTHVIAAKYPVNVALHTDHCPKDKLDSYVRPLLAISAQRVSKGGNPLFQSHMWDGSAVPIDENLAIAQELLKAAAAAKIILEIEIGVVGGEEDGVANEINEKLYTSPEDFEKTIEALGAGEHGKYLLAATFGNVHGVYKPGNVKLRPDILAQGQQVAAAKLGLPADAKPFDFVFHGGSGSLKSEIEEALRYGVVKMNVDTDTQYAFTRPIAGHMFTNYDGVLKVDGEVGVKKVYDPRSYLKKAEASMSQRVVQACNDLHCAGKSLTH
Anthrax LF prot: Bacillus anthracis LF protease inhibitors, primary screen, biochemical, multiplex microsphere, MLPCN library | multiplex microsphere protease cleavage assay | inhibition, % at 10 µM | 360,000 tested, 0.12% active; further: plate controls were buffer without enzyme for full effect and enzyme alone for no effect
BoNT-F LC inh: BoNT/F light chain protease inhibitors, primary screen, biochemical, flow cytometry, MLPCN library; Multiplex microsphere protease cleavage assay; inhibition, % at 10 µM; 360,000 tested, 0.22% active; AID 588497, 2011; in the data active means inhibition above about 35%, passing the limit was not always enough; inconclusive means no clear call, values can overlap the other calls; further: plate controls were buffer without enzyme for full effect and enzyme alone for no effect
BoNT-A LC inh2: BoNT/A light chain protease inhibitors, primary screen, biochemical, flow cytometry, MLPCN library | Botulinum neurotoxin type A light chain protease (Clostridium botulinum A str. ATCC 3502) | multiplex microsphere protease substrate cleavage | inhibition, % at 10 µM | 360,000 tested, 0.17% active | AID 588499, 2011; further: plate controls were buffer without enzyme for full effect and enzyme alone for no effect
Mtb FBA confirm: M. tuberculosis aldolase blockers, biochemical, fluorescence, strain H37Rv, confirmation | inhibition, % at 1 µM | 5,600 tested, 78% active | shares compounds with FBA Mtb inh | purified M. tuberculosis FBA, fluorescence read-out | AID 651616, 2012; in the data active means inhibition above about 27%;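 further: 0% = vehicle wells and 100% = reference inhibitor wells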
GDH-TPI counter-2: GDH-TPI coupling enzyme inhibitors, artefact control for M. tuberculosis FBA inhibitor project, biochemical, fluorescence, high throughput; shares compounds with FBA Mtb inh; GDH-TPI coupled enzyme counterscreen; inhibition, % at 1 µM; 5,600 tested, 81% active; AID 652141, 2013; in the data active means inhibition above about 10%
GDH-TPI DR: GDH-TPI coupling enzyme inhibitors, dose response, artefact control for M. tuberculosis FBA inhibitor project, biochemical, fluorescence, IC50 | GDH-TPI coupled enzyme assay, artifact counterscreen | 170 tested, 79% active | IC50, µM | shares compounds with FBA Mtb inh | AID 652145, 2013; call rule not given here
The depositor's hits bear a star; ? = inconclusive; · = no result shown; + = active, no number. Unless noted, no stated cut-off is given here; in the data, active means inhibition above about 30%; inconclusive means no clear call, values can overlap the other calls; inactive means below that.

SMILES	GDH-TPI counter-1	Autofluor counter	FBA Mtb inh	Anthrax LF prot	BoNT-F LC inh	BoNT-A LC inh2	Mtb FBA confirm	GDH-TPI counter-2	others
COCCNC(=O)C1(C)Cc2c(-c3ccc(N(C)C)cc3)ccnc2O1 (stereo unspecified)	15	3705	32*	1	3	0	128*	104*
CC1(C(=O)NCc2ccccn2)CCN1C(=O)Cc1ccc(Cl)cc1Cl (stereo unspecified)	8	2969	-1	-1	-3	0	·	·
Cc1ccc(C(=O)N2CCOCC2)cc1S(=O)(=O)N1CCOCC1	-6	5328	-1	-2	-8	-1	·	·
CC(C)OCCCN1CN(S(=O)(=O)c2ccccc2)c2nc3ccccc3nc21	12	3094	20	-1	-9	0	·	·
COC(=O)Nc1nnc(-c2ccccc2OC)s1	3	4522	67*	1	?	-3	11	-3	GDH-TPI DR=3.2*
Cc1cccc(-c2cc3nc(C)cc(N4CC(C)CC(C)C4)n3n2)c1 (stereo unspecified)	10	2955	67*	-3	-10	0	56*	30*
COC(=O)c1c(-c2ccc(N(C)C)cc2)sc2ccc(OC)cc12	9	3365	89*	3	-2	0	+	158*
CCOC(=O)COc1ccccc1C1Nc2ccccc2C(=O)N1c1cccc(Cl)c1 (stereo unspecified)	6	7271	36*	-7	1	0	+	+
CCOC(=O)N/N=C\c1ccc(OC/C=C/c2ccccc2)c(OC)c1	6	5159	-2	0	5	2	·	·
Cc1ccc2nc3c(cc(C(=O)NCCN4CCOCC4)c(=N)n3CCCN3CCOCC3)c(=O)n2c1	5	5674	78*	-2	3	0	61*	42*
COc1ccc(NC(=O)CSc2nnc(-c3ccccc3)n2N)cc1	4	3565	1	-4	-1	0	·	·
O=c1c2c(nc3c(-c4ccc(Cl)cc4)c[nH]n13)CCC2	5	4279	44*	-7	-3	0	32*	28*
CCCn1c(=N)c(C#N)cc2c(=O)n3ccccc3nc21	0	2666	34*	-3	0	1	75*	68*
COc1ccc(-c2ccc(C(=O)NCC(C)C)c3occc23)c(C)c1	10	3416	58*	-4	4	0	166*	132*
S=c1[nH]nc(Cc2ccc(Br)cc2)n1/N=C/c1ccc(Cl)cc1	3	4104	-4	-2	-4	-1	·	·
O=C(O)c1cccc2sc3cc(Cl)ccc3c(=O)c12	13	4357	63*	-6	-4	0	157*	126*
Cc1ccc(S(=O)(=O)N2CCN(C(=O)CN(Cc3ccco3)Cc3cccs3)CC2)cc1	8	2871	0	-4	-1	0	·	·
CSc1ccc(Cl)c(C(=O)NCCOc2ccccc2)c1	-6	2874	-1	2	-2	0	·	·
Cc1nc2ccccn2c1-c1nnco1	3	5070	36*	0	0	0	5	-4
Cc1ccc(C(=O)CSc2nnc(COc3ccccc3)o2)cc1	6	4397	6	-4	-4	0	·	·
Cc1[nH]c2ccccc2c1C(=O)COC(=O)c1cccc(S(=O)(=O)N2CCCCC2)c1	19	9794	-1	-4	-6	-2	·	·
CCOc1ccccc1N=Cc1c(O)n(C)c(=O)n(C)c1=O	-4	4297	2	-18	-22	-2	·	·

Screening data from PubChem BioAssay.
